According to article PMC7819943, “Rice protein-binding microarrays: a tool to detect cis-acting elements near promoter regions in rice”:
The full ranking holds about 68,000 sequences; the median of “fluorescence intensity (a.u.)” is about 9,100, and the highest 2% start at about 16,000. Only a selection was taken, and the highest values are over-represented in it overall.

Biological target: OsWRKY34 (Oryza sativa, UniProt Q0JBA9 1-250)
Assay: protein-binding microarray (RPBM); PBS, 2% BSA, 51.3 ng/ul salmon testes DNA, 50 uM zinc acetate, 200 nM TF, 25 C, 1 h; high values mean tight binding
Conditions: protein: recombinant; tags: N-terminal polyhistidine and DsRed monomer fusion (pET32a); label: CyDye5-dUTP incorporated in the synthesized complementary strand; 3' TTTTT single-stranded linker to array surface; dsDNA, one strand shown
Method in brief: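 Transcription factors were made in E. coli BL21-CodonPlus as N-terminal fusions to a polyhistidine tag and DsRed, then purified on Ni–NTA. After primer extension with Cy5-dUTP and blocking with 2% BSA, a custom Agilent array was exposed for 1 h at 25 °C to 200 nM protein in PBS, 2% BSA, salmon testes DNA and 50 µM zinc acetate. Washed arrays were scanned on an Axon 4000B, and the binding signal is per-feature fluorescence intensity in arbitrary units.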

OsWRKY34, sequence (Q0JBA9 entry or part of it): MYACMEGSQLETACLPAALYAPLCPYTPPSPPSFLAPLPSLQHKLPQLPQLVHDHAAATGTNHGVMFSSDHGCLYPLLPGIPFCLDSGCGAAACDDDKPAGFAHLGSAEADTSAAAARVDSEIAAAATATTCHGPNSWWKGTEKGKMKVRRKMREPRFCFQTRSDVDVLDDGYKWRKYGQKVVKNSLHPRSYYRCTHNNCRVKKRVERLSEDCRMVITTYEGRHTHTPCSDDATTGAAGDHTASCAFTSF

Sequence	binding signal
ACATGGGAATTTTGGTGGGATGGGGATGGGGAATTGACCTCGGAGTCACCTAGTGCAG	14100 fluorescence intensity (a.u.)
TGGCTTGGTCCGCTAGTTCCTAACATCATGACAGTATTTTCGGAGTCACCTAGTGCAG	8280 fluorescence intensity (a.u.)
TGGTTGAATTCTGGTTCGGGTATCCTCAATTTCGGGGTTTCGGAGTCACCTAGTGCAG	17700 fluorescence intensity (a.u.)
GAGGACTGGGCGAAGGGGTGGAAGAAAATGTGGTTGTCGACGGAGTCACCTAGTGCAG	8580 fluorescence intensity (a.u.)
CCATGTCCGGATTCTCTAGGATTGCCTCCAATTTCTTCGCCGGAGTCACCTAGTGCAG	8890 fluorescence intensity (a.u.)
TTAAAAAAAGTTGGGTAATTGTGGGGTTTGTTTTTTCTCCCGGAGTCACCTAGTGCAG	9490 fluorescence intensity (a.u.)
TACTCCTTATATTCCTTCATTTTTCAGCCTCGATCAGCTCCGGAGTCACCTAGTGCAG	8130 fluorescence intensity (a.u.)
GTACTGGCTTGGCTGGGTCGGGCTCGGGCTGGGCCATGAACGGAGTCACCTAGTGCAG	8340 fluorescence intensity (a.u.)
GGGTGGGATTGGGATTGGGAAATGAATGAAGGGTTAGGATCGGAGTCACCTAGTGCAG	16400 fluorescence intensity (a.u.)
TTCTACAGGAGTATCATCATCTTTGTGTTCTGGCTCCTGTCGGAGTCACCTAGTGCAG	9040 fluorescence intensity (a.u.)
TAAAGCTTTATATAGCTGGCCCGCTGACTTTTTTATATATCGGAGTCACCTAGTGCAG	9020 fluorescence intensity (a.u.)
CGGCGCGTACGCAGTCCACTACCACCACTTCCGCCGGCGCCGGAGTCACCTAGTGCAG	8450 fluorescence intensity (a.u.)
CCTTCCGTTTGACACTGTTGACTTTTTTAAATATGTTTGACGGAGTCACCTAGTGCAG	16100 fluorescence intensity (a.u.)
ACGTCTCCACCACCACCACCGGCCAAACGCCGACCTCATCCGGAGTCACCTAGTGCAG	9450 fluorescence intensity (a.u.)
ATTCTGTAACCCGCTGCGGGCAACGGCCGGACGTGCAATCCGGAGTCACCTAGTGCAG	9630 fluorescence intensity (a.u.)
CTTCCCTAAATGTTTGACGCCGTTGACTTTTCTAAACATGCGGAGTCACCTAGTGCAG	18600 fluorescence intensity (a.u.)
ACAATGGCACGGTCTACAAAATATATTTTTGACCTTATTTCGGAGTCACCTAGTGCAG	8440 fluorescence intensity (a.u.)
TTGACACCGTTGACTTTTTAGTACATGTTTGACCGTTCGTCGGAGTCACCTAGTGCAG	41400 fluorescence intensity (a.u.)
TTTCATTTTTTTTTACCACCTCACCTTCTGTGTTTCTTTTCGGAGTCACCTAGTGCAG	9040 fluorescence intensity (a.u.)
CGGAGGGAGGCGGAGGCGGTGGTGGTGGTGGTGGTGCCGGCGGAGTCACCTAGTGCAG	12500 fluorescence intensity (a.u.)
GGTTGGTTTCTTTCGTTGGATTGTTTCGAGCCAGGGTTTCCGGAGTCACCTAGTGCAG	16900 fluorescence intensity (a.u.)

Sequence	binding signal
TCTACACAATTCAAAATCCGGCCCTGTTTATTTTGTACTACGGAGTCACCTAGTGCAG	8420 fluorescence intensity (a.u.)
ATGAGTGATTGATTTCTTGTTTATAGGAGTGGGTTGTTCACGGAGTCACCTAGTGCAG	11200 fluorescence intensity (a.u.)
GGTGGTTCTGTGAGCCCGCGGGGTTGGGGTTGGGGCCTGGCGGAGTCACCTAGTGCAG	12900 fluorescence intensity (a.u.)
CTTGCCGGCCTCCACCGCTAATGTTTGTGCACACAGAAAACGGAGTCACCTAGTGCAG	8330 fluorescence intensity (a.u.)
AACGATTTGCATGTCATACAGATACATCACATTTCTTTCTCGGAGTCACCTAGTGCAG	8520 fluorescence intensity (a.u.)
ATATTTGACGACGTTGATTTTTTTTAAATATGTTTGACCGCGGAGTCACCTAGTGCAG	9090 fluorescence intensity (a.u.)
CATCGCCACCACCGCAGCCGCCTCTCAATTAGGAACACGTCGGAGTCACCTAGTGCAG	10300 fluorescence intensity (a.u.)
TTGGTTCGGTTTTTTCTGCCCGCGTCGGTTTTTGTCTCACCGGAGTCACCTAGTGCAG	20100 fluorescence intensity (a.u.)
TTTTTTTCAATTCGTTTTTTTTTCATTTTTCATCGTCTTTCGGAGTCACCTAGTGCAG	8400 fluorescence intensity (a.u.)
GCCATTATATCTGCAGTTCTTTTCTGTGCTAAAATTTTAGCGGAGTCACCTAGTGCAG	17100 fluorescence intensity (a.u.)
GCTCTATCTTTACTCGCCATTTAATCGTTGCCTCGCGCTCCGGAGTCACCTAGTGCAG	16900 fluorescence intensity (a.u.)
GATAGGTTGTGTGTGTGCAGTGTGTGTTTATAAGAGGTGACGGAGTCACCTAGTGCAG	10200 fluorescence intensity (a.u.)
TCGAGCTGGGTGGGGTTTTTATATGGGAGGAGAGGCCGCGCGGAGTCACCTAGTGCAG	16800 fluorescence intensity (a.u.)
CCACAGTTAATTCCACACATACATGCACGCGTCTATATATCGGAGTCACCTAGTGCAG	11200 fluorescence intensity (a.u.)
ATGGTCAAACATGTGCTAAAAAGTCAACGGTGTCAAACATCGGAGTCACCTAGTGCAG	17700 fluorescence intensity (a.u.)
CTTTGGTCAAAGTCAAATTGTTTTAAGTTTGACCAAGTTTCGGAGTCACCTAGTGCAG	19600 fluorescence intensity (a.u.)
GTAAACTTATTCTTTGGGCGTTGTTATTATTTGGGGCAATCGGAGTCACCTAGTGCAG	11400 fluorescence intensity (a.u.)
CTCTTGGCGATTTGCGGAAGTTGTTGTTGTCCCCTTGCTCCGGAGTCACCTAGTGCAG	8060 fluorescence intensity (a.u.)
GATTTTTTTTTTCTCGTCTCCTCGTTTTTGCTTGCCTTTCCGGAGTCACCTAGTGCAG	19200 fluorescence intensity (a.u.)
CTATATCGCACGTACTCCGGTACCAACGATCCTATACCATCGGAGTCACCTAGTGCAG	9910 fluorescence intensity (a.u.)
GGTCCCGTTCCGATCCTCACTCGGTCACTCATCTTTCCTTCGGAGTCACCTAGTGCAG	8730 fluorescence intensity (a.u.)

Sequence	binding signal
AAACAATCCGACGGCCCGTATTCCGTGGTCCACGGCCACGCGGAGTCACCTAGTGCAG	9020 fluorescence intensity (a.u.)
AGTTCACTTTAGGTCCCTCTATTTGTCGTCCAGTCTGATTCGGAGTCACCTAGTGCAG	8180 fluorescence intensity (a.u.)
AGCACATAGCTAGTTAGCCACATATTATTTGATCACTAAACGGAGTCACCTAGTGCAG	8980 fluorescence intensity (a.u.)
CTGATCTTAACTCCGTGTTTTTCCGCGTTCTCTTTCGTTCCGGAGTCACCTAGTGCAG	19600 fluorescence intensity (a.u.)
TCACCACCACCATCACAACCCAATCCCAATCCAAACCACCCGGAGTCACCTAGTGCAG	8530 fluorescence intensity (a.u.)
TTGATTTCGTTGGGGTTTGCGTTGCGTGCGGAGGACGGGGCGGAGTCACCTAGTGCAG	15200 fluorescence intensity (a.u.)
ATATATGTTCTCTTAGTGTCTTTATTTTTAATATTTTTAACGGAGTCACCTAGTGCAG	8530 fluorescence intensity (a.u.)
GTAGTGCTGATGTTGTACTGTGTTTTTTTACCCGTTTTATCGGAGTCACCTAGTGCAG	11500 fluorescence intensity (a.u.)
AGGCAACACATACAATGTATCACCTCTAACACACAAATACCGGAGTCACCTAGTGCAG	8410 fluorescence intensity (a.u.)
CCGCCCTTAGACAGGCCCCGCCTCCGCCTCCGCGCCCACCCGGAGTCACCTAGTGCAG	27800 fluorescence intensity (a.u.)
CACACACACTCCACTACTCCACTGCACTGCAGTCTCTCTCCGGAGTCACCTAGTGCAG	10100 fluorescence intensity (a.u.)
ATACTCCCTCCGTTTCAAAATGTTTGACATCGTTGACTTTCGGAGTCACCTAGTGCAG	9980 fluorescence intensity (a.u.)
CAAAATGTTTGACATCGTTGACTTTTTAGCACATGTTTGACGGAGTCACCTAGTGCAG	15300 fluorescence intensity (a.u.)
GTACATGCATTATCCATATCTCTAAATTTAGCAATCACTTCGGAGTCACCTAGTGCAG	9480 fluorescence intensity (a.u.)
TCTTTGCAGGTCACTTCCGGGTGCTTCACATTCCGGTTAACGGAGTCACCTAGTGCAG	8890 fluorescence intensity (a.u.)
GCAATTATTAATGTACCGCTCCGTTTTCATTTTTGGGTTGCGGAGTCACCTAGTGCAG	8630 fluorescence intensity (a.u.)
TTGCAGCTGTCCTCTCTACCTTAACCCTTTGACCAGTGCTCGGAGTCACCTAGTGCAG	9130 fluorescence intensity (a.u.)
CAGTCTCCTCTGATGCAGTCTCGTTCTCTGTTTCTTTTTGCGGAGTCACCTAGTGCAG	10600 fluorescence intensity (a.u.)
CTTATTTCTTTTCCAGTTAGGCATATATTATCTGTTTTCTCGGAGTCACCTAGTGCAG	8700 fluorescence intensity (a.u.)
GGAGGCCTAGGTGGTGGTGGTGGTCTTGGTGGAGGAGGGGCGGAGTCACCTAGTGCAG	28600 fluorescence intensity (a.u.)
GACTTTTCACGTAACGTTTGACCATTTATCTTATTTATAACGGAGTCACCTAGTGCAG	9970 fluorescence intensity (a.u.)

Sequence	binding signal
GGTCAAATTCTCATTTTGCAATATCCCACAGCTAATTACACGGAGTCACCTAGTGCAG	9540 fluorescence intensity (a.u.)
AACAAGGGAGGGAGGGGCGGCGATCTCCATCTGGCGAGCACGGAGTCACCTAGTGCAG	10900 fluorescence intensity (a.u.)
ATCTATGTTTTTCTGCGGGCCGGGTTGGTTTGTTTCCTACCGGAGTCACCTAGTGCAG	10300 fluorescence intensity (a.u.)
GGCTTACCCAAGAATAACGATCCAACTTGGGGAGGGAGGGCGGAGTCACCTAGTGCAG	10000 fluorescence intensity (a.u.)
TTTGACGCCGTTGACTTTTTTAAACATGCTTGATCATTCACGGAGTCACCTAGTGCAG	13700 fluorescence intensity (a.u.)
GTTGTCTAGTGCTTGCTATTCTTCTACTAGTAGTATTATACGGAGTCACCTAGTGCAG	9570 fluorescence intensity (a.u.)
TGGTGTTTGGTTGGAGGGACTAAAGTAGGGCTAAACTTTACGGAGTCACCTAGTGCAG	8870 fluorescence intensity (a.u.)
GCTCGGCGGCGCCGCGGCGGCGGTGGCGGAGGCGGGGATGCGGAGTCACCTAGTGCAG	8910 fluorescence intensity (a.u.)
CGAGAGATCGTTGCCCTCCGTATCCACTACTACTACACTCCGGAGTCACCTAGTGCAG	8310 fluorescence intensity (a.u.)
ACGTTATTTATTGTTTTAGGTTCAATCTACGAGTTTCTTTCGGAGTCACCTAGTGCAG	10700 fluorescence intensity (a.u.)
GAACAACAACATGCCGCACGTGCGTATATATATATATATCCGGAGTCACCTAGTGCAG	10800 fluorescence intensity (a.u.)
TTCGCTCACCTCTCGATCGATCGACCTGCCAACATCAACACGGAGTCACCTAGTGCAG	10400 fluorescence intensity (a.u.)
CATTAATTCCAACATATAGTACTCCGCCATTTTGACTCGCCGGAGTCACCTAGTGCAG	8640 fluorescence intensity (a.u.)
GCTTGCTCCAGGTGACCCAACTTTTCCATTTCCATGCATTCGGAGTCACCTAGTGCAG	11300 fluorescence intensity (a.u.)
GTATTTAATTAGCTCCTCGTCTTGTTCTGCTAAGCTACTACGGAGTCACCTAGTGCAG	9460 fluorescence intensity (a.u.)
CTCTCTTGCCTCTCCTGTCTCTTTCTCGGATTTTTCTCATCGGAGTCACCTAGTGCAG	9020 fluorescence intensity (a.u.)
AGAATGTTATACGGCGCTCGATCTATTATTCCGCACTCTACGGAGTCACCTAGTGCAG	8130 fluorescence intensity (a.u.)
TTCGTGGTTTCGTTCAGCTTGATTTCGCTTGACACATCGACGGAGTCACCTAGTGCAG	9110 fluorescence intensity (a.u.)
GCCGTATTTGTTTTTTTGGGATTTGGGGTTTGGATACTTGCGGAGTCACCTAGTGCAG	18700 fluorescence intensity (a.u.)
AGGTGGAGGTGGAGGTGGAGGAGGGCGGCGGGTGGCGATGCGGAGTCACCTAGTGCAG	16500 fluorescence intensity (a.u.)
TGGTTTTTCATTTTGTGTGCGTGTGCACGTTTGTGTGGGGCGGAGTCACCTAGTGCAG	12700 fluorescence intensity (a.u.)
